These results are taken from PubChem BioAssay.

Structures are written as SMILES. The source made the active and inactive calls. Unless noted, no rule for the calls is given here.

Experiment [1] can be described thus: resazurin metabolic signal in HepG2 cells – cell-based, resazurin fluorescence, 24 h, PK04 Diversity Set, profiling panel (AID 1172). Also: test concentration not given here. The conditions noted are these: HepG2 viability, higher = more signal. Background: Resazurin is reduced to fluorescent resorufin, in cell work by metabolically active cells.
Experiment [2] is described as follows: budding yeast growth changes without added modifier – OD600, strain BY4716, 24 h, basal condition, primary screen (AID 1173). The conditions noted are these: S. cerevisiae BY4716 growth, OD600, 24 h; higher = more signal, called active from +8 up or from −8 down.
The nature of experiment [3]: viability profiling in MM1S myeloma cells – cell-based, resazurin fluorescence, basal, 24 h, PK04 Diversity Set, profiling panel (AID 1174).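 Also: MM1S multiple myeloma cell line; test concentration not given here.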 Particulars: higher = more signal, called active from +8 up or from −8 down.
Experiment [4] addresses Dihydroorotate dehydrogenase (quinone), mitochondrial (Plasmodium falciparum (isolate 3D7)) (UniProt Q08210). The experiment can be described thus: inhibition of P. falciparum DHODH – biochemical, C-terminal His tag, absorbance 600 nm, primary screen (AID 1175).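 Also: recombinant parasite enzyme with a five histidine tag at its C terminus; test concentration not given here.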 The conditions noted are these: PfDHODH enzyme, DCIP absorbance 600 nm; higher = more signal, called active from +8 up or from −8 down.

A short description of experiment [5]: inhibition of PAO1 biofilm formation – strain PAO1, LB-PBS medium, absorbance 600 nm, primary screen (AID 1176). Also: test concentration not given here. Particulars: P. aeruginosa PAO1 growth/biofilm, A600, 12 h; higher = more signal.
Experiment [6] can be described thus: growth modulation of vineyard yeast isolate – strain RM11-1a, OD600, basal, 24 h, primary screen (AID 1177).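 Also: cultures grown under basal conditions with no added stressor; test concentration not given here.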 The conditions noted are these: S. cerevisiae RM11-1a growth, OD600, 24 h; higher = more signal, called active from +8 up or from −8 down.
Experiment [7] is described as follows: growth of efflux-deficient E. coli DRC39 – strain DRC39, OD650, 24 h, E. coli filamentation inducers, primary screen (AID 1178).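 Also: growth measured as culture turbidity by optical density at 650 nm; test concentration not given here.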 Particulars: E. coli DRC39 acrAB, higher = more signal, called active from +8 up or from −8 down.
The nature of experiment [8]: growth of efflux-deficient E. coli DRC39 – strain DRC39, OD650, 48 h, E. coli filamentation inducers, primary screen (AID 1179).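 Also: screen aims at cell division blockers that make cells filament.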 The conditions noted are these: E. coli DRC39 delta-acrAB growth, higher = more signal, called active from +8 up or from −8 down.
Experiment [9] in a line: viability profiling in RPMI8226 myeloma cells – cell-based, resazurin fluorescence, basal, 24 h, PK04 Diversity Set, profiling panel (AID 1180).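 Also: RPMI8826 multiple myeloma cell line at 5000 cells per well; test concentration not given here.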 The conditions noted are these: higher = more signal.
In experiment [10] the target is E3 ubiquitin-protein ligase XIAP (Homo sapiens) (UniProt P98170). The experiment can be described thus: small molecules binding XIAP protein – biophysical, small-molecule microarray, fluorescence 635 nm, primary screen (AID 1181).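 Also: score merges 667 nm emission and signal to noise over triplicate slides.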 Particulars: higher = more signal.
Sequence of E3 ubiquitin-protein ligase XIAP (Homo sapiens) (P98170 whole entry, looked up): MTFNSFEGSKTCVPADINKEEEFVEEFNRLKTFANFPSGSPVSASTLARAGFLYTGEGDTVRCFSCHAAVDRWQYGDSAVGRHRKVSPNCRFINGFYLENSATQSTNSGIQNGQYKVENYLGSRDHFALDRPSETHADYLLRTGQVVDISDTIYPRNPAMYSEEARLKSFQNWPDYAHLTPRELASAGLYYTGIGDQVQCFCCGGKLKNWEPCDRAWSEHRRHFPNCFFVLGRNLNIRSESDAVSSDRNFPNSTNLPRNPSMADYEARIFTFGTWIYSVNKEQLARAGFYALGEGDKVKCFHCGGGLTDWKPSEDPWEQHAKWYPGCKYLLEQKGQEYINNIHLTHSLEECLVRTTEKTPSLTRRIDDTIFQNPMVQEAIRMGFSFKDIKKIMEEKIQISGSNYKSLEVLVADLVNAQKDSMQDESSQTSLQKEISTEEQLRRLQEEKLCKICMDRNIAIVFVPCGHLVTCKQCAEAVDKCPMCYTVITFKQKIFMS

Sequence of Dihydroorotate dehydrogenase (quinone), mitochondrial (Plasmodium falciparum (isolate 3D7)) (Q08210 whole entry, looked up): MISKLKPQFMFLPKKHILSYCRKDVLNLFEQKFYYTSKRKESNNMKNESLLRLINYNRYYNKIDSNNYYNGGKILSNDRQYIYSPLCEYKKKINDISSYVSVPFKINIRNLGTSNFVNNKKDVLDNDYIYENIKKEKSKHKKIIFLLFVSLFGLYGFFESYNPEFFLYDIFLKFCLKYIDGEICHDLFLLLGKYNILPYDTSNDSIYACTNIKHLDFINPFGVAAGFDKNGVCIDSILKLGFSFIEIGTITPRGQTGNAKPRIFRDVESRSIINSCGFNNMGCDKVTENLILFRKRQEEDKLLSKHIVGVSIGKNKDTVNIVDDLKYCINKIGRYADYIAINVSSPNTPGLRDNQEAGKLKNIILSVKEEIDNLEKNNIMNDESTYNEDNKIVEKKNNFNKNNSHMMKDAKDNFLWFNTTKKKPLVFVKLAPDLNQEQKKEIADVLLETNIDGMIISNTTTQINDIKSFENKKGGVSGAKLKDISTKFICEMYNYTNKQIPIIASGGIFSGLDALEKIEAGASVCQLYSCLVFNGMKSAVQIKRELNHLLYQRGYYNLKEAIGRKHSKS

Consider `C=C(CCCC)C(=O)CC[C@@H](OC(C)=O)c1cccc(OCCO)c1`, for which the z-score in [1] is -0.749; in experiment [2], -17.8 (active); in experiment [3], -1.01 (inactive); in [5], 0.367 (inactive); in [6], -19.2 (active); in experiment [7], -0.55 (inactive). The z-score was -0.528 (inactive) in experiment [8] and -1.07 in experiment [9]. The composite z-score was -3.64 (inactive) in [4] and 0.136 in [10].
With `COCCOC(=O)N1C(=O)[C@@]2(c3cc(C#CCNC(N)=O)ccc31)[C@H](c1ccc(O)cc1)N1[C@H](c3ccccc3)[C@H](c3ccccc3)OC(=O)[C@H]1[C@@H]2C(=O)N1CCCCCCC1`, the z-score in experiment [1] is -0.0455; in [2] it was 1.01 (inactive); in experiment [3] it was -0.172 (inactive); in experiment [5], 0.553 (inactive); in experiment [6], 0.517 (inactive); in [7], 0.474 (inactive). The z-score in experiment [8] is -0.188 (inactive); in [9], -0.336. Moreover, the composite z-score in experiment [4] was 0.0489 (inactive); in experiment [10], -0.212.
Regarding `CCCCC(=C=CC[C@H](O)c1ccccc1OCCO)C[C@H](O)COCc1ccccc1`, the z-score in experiment [1] was -0.325; in experiment [2], -1.18 (inactive); in experiment [3], -0.505 (inactive); in [5], 0.637 (inactive); in experiment [6], -0.0076 (inactive); in [7], 0.156 (inactive). Moreover, the z-score was 0.0347 (inactive) in experiment [8] and -0.276 in experiment [9]. Further, the results for the composite z-score in experiment [4] and in experiment [10] were -2.89 (inactive) and -0.0062, respectively.
`Cc1ccc(F)cc1S(=O)(=O)N[C@@H]1CCN(Cc2ccc(CC(C)C)cc2)C1`: the z-score in experiment [1] is -0.367; in [2] it was -17.2 (active); in experiment [3], -0.653 (inactive); in experiment [5], 0.294 (inactive); in experiment [6] it was -14.5 (active); in experiment [7] it was -20.3 (active). Further, the results for the z-score in experiment [8] and in [9] were -17.4 (active) and -1.89, respectively. The composite z-score is -0.687 (inactive) in experiment [4] and -0.106 in [10].
Turning to `COc1ccc(COC(=O)NN=C2C[C@@H](O)[C@@H](O)[C@@H]3[C@@H]4C(=O)N(c5ccc(F)cc5F)C(=O)[C@@H]4CC[C@@H]23)cc1`, the z-score was 0.631 in experiment [1]; 0.64 (inactive) in experiment [2]; 0.527 (inactive) in experiment [3]; -0.176 (inactive) in experiment [5]; 0.968 (inactive) in experiment [6]; 0.583 (inactive) in [7]. The z-score was 0.644 (inactive) in experiment [8] and 0.635 in experiment [9]. Further, the composite z-score was 0.0922 (inactive) in experiment [4] and -0.173 in [10].
On to `C[C@@H]1CCC2C(=O)N(Cc3ccccc3)C[C@@H](O)CN2[C@H]1c1ccc(Br)cc1` (stereo not given in full), for which the z-score in [1] was 0.644; in experiment [2], -5.68 (inactive); in experiment [3], 0.726 (inactive); in experiment [5], 0.924 (inactive); in experiment [6], -1.71 (inactive); in [7], 0.957 (inactive). In addition, the z-score in [8] is -1.25 (inactive); in experiment [9] it was 0.39. The values for the composite z-score in experiment [4] and in [10] were -1.3 (inactive) and -0.0009, respectively.
Consider `CCOC(=O)CCN1C(=O)[C@H]2[C@H]3[C@H](O)C=CC(=O)[C@@H]3CC[C@H]2C1=O`, for which the z-score in experiment [1] is -0.0089; in experiment [2], 0.454 (inactive); in experiment [3] it was 0.606 (inactive); in experiment [5], 0.0942 (inactive); in experiment [6], 0.713 (inactive); in experiment [7], 0.446 (inactive). For the same compound, the z-score in experiment [8] is -0.689 (inactive); in experiment [9] it was 0.353. For the same compound, the composite z-score is 0.231 (inactive) in experiment [4] and 0.0356 in experiment [10].
As for `COC(=O)[C@]1(CO)N=C(c2ccc(OCCCO)cc2)O[C@@H]1c1ccccc1N=[N+]=[N-]`, the z-score in experiment [1] was -0.318; in [2], -0.114 (inactive); in experiment [3], -0.198 (inactive); in experiment [5], 0.205 (inactive); in experiment [6], -0.709 (inactive); in experiment [7], -0.131 (inactive). The z-score is 0.57 (inactive) in experiment [8] and -0.459 in experiment [9]. For the same compound, the composite z-score in [4] was 0.482 (inactive); in experiment [10], 0.964.
Regarding `CC[C@@H](c1ccccc1)n1c(=O)n2n(c1=O)[C@H]1[C@H](O)[C@@H]3O[C@@H]3C(=NOCC=C(C)CCC=C(C)C)[C@H]1CC2`, the z-score in experiment [1] was -0.301; in [2], 0.11 (inactive); in experiment [3], -0.16 (inactive); in [5], -0.261 (inactive); in [6], 1.01 (inactive); in [7] it was -0.271 (inactive). Besides, the z-score in experiment [8] is -1.98 (inactive); in experiment [9], -0.451. Also, the values for the composite z-score in experiment [4] and in experiment [10] were 0.0031 (inactive) and -0.141, respectively.
On to `COc1ccccc1CN1C(=O)c2ccccc2[C@@]2(Cc3ccccc3N(C(C)C)C2=O)[C@@H]1c1ccc(CO)cc1`, for which the z-score is -0.643 in experiment [1]; 0.439 (inactive) in experiment [2]; -0.647 (inactive) in experiment [3]; 0.376 (inactive) in experiment [5]; -1.56 (inactive) in experiment [6]; 0.549 (inactive) in experiment [7]. Also, the z-score in experiment [8] is 1.14 (inactive); in [9], -0.457. Moreover, the composite z-score in [4] is -3.28 (inactive); in experiment [10], 0.161.
For `O=C1[C@H]2[C@H]3[C@H](O)[C@H](O)CC(=NO[C@@H]4O[C@H](CO)[C@@H](O)[C@H](O)[C@H]4O)[C@@H]3CC[C@H]2C(=O)N1Cc1ccccc1`, the z-score was 1.04 in [1]; -0.391 (inactive) in experiment [2]; 0.0897 (inactive) in experiment [3]; 0.565 (inactive) in [5]; -0.497 (inactive) in experiment [6]; 0.405 (inactive) in experiment [7]. For the same compound, the values for the z-score in experiment [8] and in experiment [9] were 1.21 (inactive) and -0.145, respectively. For the same compound, the composite z-score in experiment [4] was 0.261 (inactive); in experiment [10], 0.0689.
As to `O=C1C[C@@H](O)[C@@H](O)[C@@H]2[C@@H]3C(=O)N(C4CCCCC4)C(=O)[C@@H]3CC[C@H]12`, the z-score in [1] is 0.513; in [2], 0.44 (inactive); in experiment [3], -0.122 (inactive); in [5], -0.319 (inactive); in experiment [6], -0.247 (inactive); in experiment [7], -0.0543 (inactive). Also, the z-score in experiment [8] was -0.292 (inactive); in experiment [9], 0.288. The composite z-score in [4] is 0.349 (inactive); in [10], -0.0454.
As for `O=C1CCCC=C1C(O)CCOCc1ccccc1` (stereo not given), the z-score in experiment [1] is 0.123; in experiment [2] it was -1.76 (inactive); in [3], -0.43 (inactive); in experiment [5], 0.602 (inactive); in experiment [6], -0.735 (inactive); in experiment [7], -0.88 (inactive). Also, the values for the z-score in experiment [8] and in [9] were -1.74 (inactive) and 0.104, respectively. Further, the composite z-score is -0.0462 (inactive) in [4] and -0.0525 in experiment [10].
